Experimental data reported in the supplement of paper PMC12282887.
± gives the standard deviation of the averaged measurements.

What was measured:
Assay in all cases: promoter activity interaction Z-score (Lux/OD deviation from empty-vector control); higher = stronger promoter induction by the compound
[1] = tested on: E. coli BW25113 acrABp lux reporter
Method in brief: (§1)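 Low-copy luxCDABE promoter reporters were carried by E. coli BW25113, either wild type or lacking one of three genes, grown in 40 µl LB Lennox in 384-well plates at 37°C. Each compound was run at four 1:2 dilutions in biological duplicates, with OD600 and luminescence read every 30 min for 12 h. Integration used 0–8 h for wild type and 1–9 h for deletion strains, and wells under 10% of the median growth value were removed. Luminescence normalised to growth was fitted against a control, and the Z-transformed residual is the score.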

[2] = tested on: E. coli BW25113 marRABp lux reporter
Method in brief: as §1

[3] = tested on: E. coli BW25113 micFp lux reporter
Method in brief: as §1

[4] = tested on: E. coli BW25113 ompFp lux reporter
Method in brief: as §1

[5] = tested on: E. coli BW25113 robp lux reporter
Method in brief: as §1

[6] = tested on: E. coli BW25113 soxSp lux reporter
Method in brief: as §1

[7] = tested on: E. coli BW25113 tolCp lux reporter
Method in brief: as §1

[8] = 0.011 µg/ml, genetic background: wild type
[9] = 0.011 µg/ml, genetic background: ΔmarA
[10] = 0.011 µg/ml, genetic background: Δrob
[11] = 0.011 µg/ml, genetic background: ΔsoxS
[12] = 0.022 µg/ml, genetic background: wild type
[13] = 0.022 µg/ml, genetic background: ΔmarA
[14] = 0.022 µg/ml, genetic background: Δrob
[15] = 0.022 µg/ml, genetic background: ΔsoxS
[16] = 0.044 µg/ml, genetic background: wild type
[17] = 0.044 µg/ml, genetic background: ΔmarA
[18] = 0.044 µg/ml, genetic background: Δrob
[19] = 0.044 µg/ml, genetic background: ΔsoxS

With `C[C@@H](O)[C@H]1C(=O)N2C(C(=O)O)=C(S[C@@H]3CN[C@H](C(=O)N(C)C)C3)[C@H](C)[C@H]12` [Meropenem] the “promoter activity interaction Z-score” value [1, 8] was -0.325 ± 0.13, the “promoter activity interaction Z-score” value [1, 9] was -0.25 ± 1.2 and the “promoter activity interaction Z-score” value [1, 10] was -0.499 ± 0.11. The “promoter activity interaction Z-score” value [1, 11] was -0.443 ± 0.38, the “promoter activity interaction Z-score” value [1, 12] was -0.443 ± 0.2 and the “promoter activity interaction Z-score” value [1, 13] was 0.239 ± 0.72. For the same compound, the “promoter activity interaction Z-score” value [1, 14] was -0.429 ± 0.27, the “promoter activity interaction Z-score” value [1, 15] was -0.714 ± 0.56 and the “promoter activity interaction Z-score” value [1, 16] was -0.272 ± 0.31. The “promoter activity interaction Z-score” value [1, 17] was -0.463 ± 0.48, the “promoter activity interaction Z-score” value [1, 18] was -0.0657 and the “promoter activity interaction Z-score” value [1, 19] was -1.05 ± 0.84. The “promoter activity interaction Z-score” value [2, 8] was -0.451 ± 0.26, the “promoter activity interaction Z-score” value [2, 9] was -0.532 ± 0.041 and the “promoter activity interaction Z-score” value [2, 10] was -0.399 ± 0.031. For the same compound, the “promoter activity interaction Z-score” value [2, 11] was -0.178 ± 0.1, the “promoter activity interaction Z-score” value [2, 12] was -0.13 ± 0.065 and the “promoter activity interaction Z-score” value [2, 13] was -0.4 ± 0.097. The “promoter activity interaction Z-score” value [2, 14] was -0.114 ± 0.41, the “promoter activity interaction Z-score” value [2, 15] was 0.18 ± 0.22 and the “promoter activity interaction Z-score” value [2, 16] was 0.785. The “promoter activity interaction Z-score” value [2, 17] was -0.754, the “promoter activity interaction Z-score” value [2, 18] was 1 and the “promoter activity interaction Z-score” value [2, 19] was -0.0187. For the same compound, the “promoter activity interaction Z-score” value [3, 8] was -0.112 ± 0.01, the “promoter activity interaction Z-score” value [3, 9] was 0.0252 ± 0.018 and the “promoter activity interaction Z-score” value [3, 10] was -0.116 ± 0.077. For the same compound, the “promoter activity interaction Z-score” value [3, 11] was -0.229 ± 0.14, the “promoter activity interaction Z-score” value [3, 12] was 0.415 ± 0.16 and the “promoter activity interaction Z-score” value [3, 13] was -0.0395 ± 0.041. The “promoter activity interaction Z-score” value [3, 14] was 0.325 ± 0.09, the “promoter activity interaction Z-score” value [3, 15] was 0.0746 ± 0.14 and the “promoter activity interaction Z-score” value [3, 16] was -0.67 ± 0.27. The “promoter activity interaction Z-score” value [3, 17] was -0.111 ± 0.099, the “promoter activity interaction Z-score” value [3, 18] was -0.153 ± 0.23 and the “promoter activity interaction Z-score” value [3, 19] was 0.149 ± 0.13. The “promoter activity interaction Z-score” value [4, 8] was -0.54 ± 0.28, the “promoter activity interaction Z-score” value [4, 9] was -0.583 ± 0.092 and the “promoter activity interaction Z-score” value [4, 10] was -0.754 ± 0.17. The “promoter activity interaction Z-score” value [4, 11] was -0.418 ± 0.015, the “promoter activity interaction Z-score” value [4, 12] was -0.588 ± 0.17 and the “promoter activity interaction Z-score” value [4, 13] was -0.0893 ± 0.4. The “promoter activity interaction Z-score” value [4, 14] was -0.761 ± 1, the “promoter activity interaction Z-score” value [4, 15] was 0.398 ± 0.68 and the “promoter activity interaction Z-score” value [4, 16] was -2.42 ± 0.71. For the same compound, the “promoter activity interaction Z-score” value [4, 17] was -1.11 ± 1.2, the “promoter activity interaction Z-score” value [4, 18] was -3.33 and the “promoter activity interaction Z-score” value [4, 19] was -0.548 ± 0.013. For the same compound, the “promoter activity interaction Z-score” value [5, 8] was 0.101 ± 0.27, the “promoter activity interaction Z-score” value [5, 9] was -0.585 ± 0.075 and the “promoter activity interaction Z-score” value [5, 10] was -0.128 ± 0.22. For the same compound, the “promoter activity interaction Z-score” value [5, 11] was -0.321 ± 0.77, the “promoter activity interaction Z-score” value [5, 12] was -0.965 ± 0.67 and the “promoter activity interaction Z-score” value [5, 13] was 0.101 ± 0.13. The “promoter activity interaction Z-score” value [5, 14] was -0.78 ± 0.081, the “promoter activity interaction Z-score” value [5, 15] was 0.872 ± 0.96 and the “promoter activity interaction Z-score” value [5, 16] was -1.9. The “promoter activity interaction Z-score” value [5, 17] was -1.13 ± 0.46, the “promoter activity interaction Z-score” value [5, 18] was -2.08 ± 0.078 and the “promoter activity interaction Z-score” value [5, 19] was -1.54 ± 0.12. The “promoter activity interaction Z-score” value [6, 8] was -0.0716 ± 0.075, the “promoter activity interaction Z-score” value [6, 9] was -0.0983 ± 0.033 and the “promoter activity interaction Z-score” value [6, 10] was -0.37 ± 0.018. The “promoter activity interaction Z-score” value [6, 11] was 0.00722 ± 0.14, the “promoter activity interaction Z-score” value [6, 12] was -0.334 ± 0.51 and the “promoter activity interaction Z-score” value [6, 13] was -0.124 ± 0.17. For the same compound, the “promoter activity interaction Z-score” value [6, 14] was -0.218 ± 0.073, the “promoter activity interaction Z-score” value [6, 15] was 0.588 ± 0.26 and the “promoter activity interaction Z-score” value [6, 17] was -1.21. For the same compound, the “promoter activity interaction Z-score” value [6, 18] was -0.982 ± 0.23, the “promoter activity interaction Z-score” value [6, 19] was 0.387 ± 0.062 and the “promoter activity interaction Z-score” value [7, 8] was -0.834 ± 0.2. For the same compound, the “promoter activity interaction Z-score” value [7, 9] was -1.09 ± 0.39, the “promoter activity interaction Z-score” value [7, 10] was -0.937 ± 0.21 and the “promoter activity interaction Z-score” value [7, 11] was -0.582 ± 0.57. For the same compound, the “promoter activity interaction Z-score” value [7, 12] was -0.873 ± 0.14, the “promoter activity interaction Z-score” value [7, 13] was -0.075 ± 1 and the “promoter activity interaction Z-score” value [7, 14] was -1.42 ± 0.33. For the same compound, the “promoter activity interaction Z-score” value [7, 15] was -0.223 ± 0.39, the “promoter activity interaction Z-score” value [7, 16] was -1.14 and the “promoter activity interaction Z-score” value [7, 17] was -0.703. The “promoter activity interaction Z-score” value [7, 18] was -1.44 ± 0.34 and the “promoter activity interaction Z-score” value [7, 19] was 0.705.
